Screening results as filed in PubChem BioAssay.
Hits are enriched below; roughly 8.8% of the tested compounds scored in any of these assays.
HPGD block: qHTS Assay for Inhibitors of HPGD (15-Hydroxyprostaglandin Dehydrogenase). 15-hydroxyprostaglandin dehydrogenase [NAD(+)] (Homo sapiens), P15428. purified HPGD, NADH fluorescence kinetic, PGE2 substrate. Potency, µM, hits mostly inhibitors. actives 4.3% (n = 150,000); active = well fitted inhibition curve with a large enough effect, not every such curve was filed as active; inconclusive = small, poorly fitted or top-dose-only effect, or another doubt; inactive = no such curve, though single readings can be large or run the other way
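NADH formation kinetics: reaction with 30 uM PGE2 and 1 mM NAD+ (final), 20 nM enzyme, Tris-HCl pH 8 with Tween 20, after 15 min compound preincubation at room temperature. Fluorescence change, last versus first of five reads.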
LMNA splice mod: qHTS Assay for Modulators of Lamin A Splicing. Potency, µM (titrated, usually from 46.1 µM), hits mostly inhibitors. actives 0.01% (n = 200,000). HeLa LMNA splicing GFP/RFP minigene ratio, 48 h; active = well fitted inhibition curve with a large enough effect in the signal ratio, with a control signal flat, not every such curve was filed as active; inconclusive = small, poorly fitted or top-dose-only effect, or effect the other way, or a change in a side signal; the % refers to the signal ratio
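Read-out is the ratio of GFP to DsRed2 object intensity, acquired by 488 nm laser-scanning cytometry on HeLa lamin A-EGFP minigene reporter cells. Compound incubation 48 hrs at 37 °C in Opti-MEM with 2% FBS; DMSO 0.5% final.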
HttQ103 aggreg: qHTS Multiplex Assay to Identify Dual Action Probes in a Cell Model of Huntington: Aggregate Formation (GFP); PC12 HttQ103-GFP aggregates, Acumen cytometry, 40 h; Potency, µM (top dose mostly 46.1 µM), usual class: inhibitors; actives 1.1% (n = 220,000); AID 1688, 2009; note: nearly all actives have a fitted effect of over 60% in size
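Multiplexed with ATP-based cell death, this channel scores GFP aggregates in PC12 cells expressing inducible HTTex1-Q103-GFP. Induction used 100 nM tebufenozide; compounds were tested in concentration series.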
ALDH1A1 inh: qHTS Assay for Inhibitors of Aldehyde Dehydrogenase 1 (ALDH1A1); actives 7.3% (n = 220,000); Aldehyde dehydrogenase 1A1 (Homo sapiens), P00352; Purified ALDH1A1, NADH fluorescence, propionaldehyde substrate; Potency, µM (series often up to 75.3 µM), usual class: inhibitors; AID 1030, 2008; active = well fitted inhibition curve with a large enough effect, not every such curve was filed as active; inconclusive = small, poorly fitted or top-dose-only effect, or another doubt; inactive = no such curve, though single readings can be large or run the other way
Target sequence (P00352 whole entry, looked up): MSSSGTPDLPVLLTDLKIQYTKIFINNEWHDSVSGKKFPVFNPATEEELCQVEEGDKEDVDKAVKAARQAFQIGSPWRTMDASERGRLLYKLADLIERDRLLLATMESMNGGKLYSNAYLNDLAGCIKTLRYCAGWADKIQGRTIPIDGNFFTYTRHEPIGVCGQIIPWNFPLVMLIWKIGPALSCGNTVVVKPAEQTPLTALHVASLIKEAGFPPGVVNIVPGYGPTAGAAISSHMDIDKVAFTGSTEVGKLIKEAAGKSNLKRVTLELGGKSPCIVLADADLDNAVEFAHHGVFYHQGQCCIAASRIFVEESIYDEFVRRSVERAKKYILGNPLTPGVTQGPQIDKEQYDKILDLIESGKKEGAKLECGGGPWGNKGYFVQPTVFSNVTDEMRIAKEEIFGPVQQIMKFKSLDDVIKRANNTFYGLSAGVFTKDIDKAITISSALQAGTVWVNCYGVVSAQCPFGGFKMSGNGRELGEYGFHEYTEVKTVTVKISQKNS
HTT ATP protect: qHTS Multiplex Assay to Identify Dual Action Probes in a Cell Model of Huntington: Cytoprotection (ATP); Potency, µM (doses to about 56.4 µM), hits mostly activators; actives 0.14% (n = 230,000); PC12 HTT-Q103 induced, cytoprotection, ATP luminescence, 40 h; note: nearly all actives have a fitted effect of over 45% in size
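Stable PC12 Q103-GFP cells in serum-supplemented, phenol red-free DMEM; induction by tebufenozide at 100 nM final; compound dose series; cell viability quantified luminescently from ATP.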
Numbers stand for hits; 0 = inactive; ? = inconclusive; - = no result given; [ ] = dose if it differs, or a comment. Unless noted, calls come from the whole dose curve; as a rule, active = well fitted curve in the direction sought with a large enough effect; inconclusive = small, poorly fitted or top-dose-only effect, or another doubt; inactive = no such curve, though single readings can be large; an effect the other way counts as inactive or inconclusive.

SMILES	HPGD block	LMNA splice mod	HttQ103 aggreg	ALDH1A1 inh	HTT ATP protect
Nc1c(-c2cccc(Cl)c2)cnn1-c1cccc(C(F)(F)F)c1	12.6µM	0	0	0	0
Cc1ccc(-c2ccc(=O)n(CC(=O)NCCc3ccc(Cl)cc3)n2)cc1	-	0	-	-	-
O=C(NCCC1=CCCCC1)c1ccc2c(c1)N(Cc1cccc(Cl)c1)C(=O)c1ccccc1S2=O (stereo unspecified)	-	0	-	-	-
O=C1NN(c2ccccc2)C(=O)/C1=C\c1cccc(OC(=O)c2cccs2)c1	2.5µM	0	0	7.9µM	0
O=C(COc1ccccc1Cl)NC(=S)Nc1ccc(CN2CCOCC2)cc1	25µM	0	0	0	-
Cc1ccc(-c2nn(C)c(=O)c3ccccc23)cc1CNC(=O)c1ccco1	3.5µM	0	?	0	0
CC1=C(C(=O)Nc2ccccc2)C2(CCCCC2)C(C#N)=C(S)N1	25.1µM	0	0	20µM	0[10 µM]
O=C(CNC(=O)c1ccccc1F)OCc1cc(=O)n2nc(C3CC3)sc2n1	-	0	-	-	-
CCCc1[nH]nc2c1C(c1ccc(OCCN3CCOCC3)c(OC)c1)C(C#N)=C(N)O2 (stereo unspecified)	0	0	0	0	0
CC(=O)Nc1ccc(C2=NN(C)C(=NCc3ccccc3)SC2)cc1	-	0	0	2.8µM	0
Cc1ccc(NC(=O)c2cc(S(=O)(=O)NCCC3=CCCCC3)ccc2F)cc1	0	?	0	22.4µM	?
CC(C)=NNc1nc(-c2ccc(N3C(=O)CCC3=O)cc2)cs1	-	-	0[9.22 µM]	11µM	0[10 µM]
COc1ccc(OC)c(NC(=O)c2ccc3nc(C(C)C)oc3c2)c1	-	0	-	-	-
C/C(=N\Nc1cc(C)nc(-c2ccccc2)n1)c1cccc([N+](=O)[O-])c1	-	-	0[9.22 µM]	12.6µM	0[10 µM]
COc1cc(OC)c(NC(=O)c2sc3nc4n(c(=O)c3c2C)CCCC4)cc1Cl	-	0	-	-	-
Cc1nc(C)c(-c2ccc(SCC(=O)Nc3cccc(C)c3C)nn2)s1	-	0	-	-	-
CCC/C(=N/NC(=O)c1ccc2c(c1)OCO2)c1cccs1	15.8µM	0	0	?	-
C=CCOC(=O)C(C(C)=O)C(NC(=O)OC)c1cccc(F)c1 (stereo unspecified)	-	-	-	0[13.5 µM]	0[10 µM]
COCCn1c(SCc2c(F)cccc2Cl)nc2c1c(=O)[nH]c(=O)n2C	0	?	0	25.1µM	0[10 µM]
COc1ccc(CCNC(=O)C23CN(Cc4ccccc4)CC2C(c2ccc([N+](=O)[O-])cc2)=NO3)cc1 (stereo unspecified)	0	0	0	16µM	0[10 µM]
O=c1c(Cc2c(F)cccc2Cl)c(O)ccn1C1CC1	-	?	0	0	0
CCC1=C2CC[C@H]3C(=O)N(CC)C(=O)[C@H]3[C@H]2[C@@]2(C)C(=O)N(CC(=O)OC)C(=O)N2C1=O	0	-	-	18µM	0
CCOC(=O)c1cnn(-c2ccccc2)c1NC(=O)CCl	0	0	0	?	0[10 µM]
N[C@H](C(=O)O)[C@@H]1[C@@H](C(=O)O)C1(F)F	0	-	-	0	?
Cc1ccc(CC(=S)N2CCOCC2)cc1	-	-	0	24µM	0
SMILES	HPGD block	LMNA splice mod	HttQ103 aggreg	ALDH1A1 inh	HTT ATP protect
COc1ccc(-c2ccc3c(n2)CCCN3C[C@H](O)CN2CCCc3nc(-c4ccc(Br)cc4)ccc32)cc1	-	-	-	0[13.5 µM]	0[10 µM]
CCN1C(=O)S/C(=C/c2ccc(Sc3nc4ccccc4[nH]3)o2)C1=O	12.6µM	?	0	0	0[10 µM]
CCOC(=O)c1sc(=S)n(-c2cc(F)ccc2F)c1N	25µM	?	0	20µM	0[0.074 µM]
COc1cc(/C=N/NC(=O)CSc2ccccn2)ccc1OC(C)C	-	-	0[9.22 µM]	-	0[10 µM]
CC(/C=N/n1c(-c2ccc(Cl)cc2)n[nH]c1=S)=C\c1ccco1	-	?	0[9.22 µM]	28µM	0[10 µM]
CN(/C=C/C(=C\C=[N+](C)c1ccccc1)OCCCS(=O)(=O)[O-])c1ccccc1	-	-	0[9.22 µM]	32µM	0[10 µM]
Cc1ccc(N2CC(C(=O)OCc3ccc([N+](=O)[O-])cc3)CC2=O)cc1 (stereo unspecified)	25µM	0	0[9.22 µM]	11µM	0
CCOC(=O)CSc1nc2ccccc2c(=O)n1CC(C)C	-	-	0[9.22 µM]	?	0[10 µM]
COc1ccc(CNC(=O)Cn2c(=O)oc3cc(S(=O)(=O)NCc4ccccc4)ccc32)cc1	-	0	-	-	-
O=c1oc2ccccc2c(NCc2ccccc2F)c1[N+](=O)[O-]	16µM	0	0	1.1µM	0[10 µM]
O=[N+]([O-])c1ccc(C(=S)N2CCN(c3ccc(F)cc3)CC2)cc1	-	?	0	10µM	0
O=S(=O)(c1ccc(NC(=S)NN=C2CCCCC2)cc1)N1CCOCC1	-	0	0	14.1µM	0
Cc1ccc(CCNC(=O)Cn2cccc2)cc1	14µM	0	0	0	0[10 µM]
NC(N)=NC(N)=Nc1ccccc1 (tested in a mixture with another compound)	0	-	-	0[13.5 µM]	0[10 µM]
COc1ccc(C2=CC(c3ccc(OC)c(OC)c3)NC(=S)N2)cc1 (stereo unspecified)	?	?	0	?	0
OC[C@@H]1O[C@@H](N2CCN([C@@H]3O[C@@H](CO)[C@@H](O)[C@H](O)[C@H]3O)CC2)[C@@H](O)[C@H](O)[C@H]1O	0	-	-	0[13.5 µM]	0[10 µM]
CCN(CC)c1ccc2c(c1)C(=O)N(C)C2=O	18µM	0	0	?	0[1.9 µM]
Cc1ccc2nc(NC(=S)NC(=O)c3ccc(OC(C)C)cc3)sc2c1	10µM	?	?	19µM	0
COc1ccccc1C(=O)Nc1ccccc1SCc1cc(=O)c2ccccc2[nH]1	-	0	-	-	-
Cc1c(NC(=O)COC(=O)COc2ccc(Nc3ccccc3)cc2)c(=O)n(-c2ccccc2)n1C	-	-	0	22µM	0
CCCCc1nn2c(=O)cc(COC(=O)c3ccccc3NC(=O)c3ccccc3OC)nc2s1	-	0	-	-	-
COc1ccc(C(=O)N2CCC3(CCCN(Cc4ccccc4OC)C3)CC2)cc1	0	-	-	0	0
CCn1c(SCC(=O)N2CCCCC2C)nc2ccsc2c1=O (stereo unspecified)	?	?	0	7.9µM	0
O=C(NCC1CCCO1)c1csc2c1CCCC2 (stereo unspecified)	20µM	0	0	0	0
CN(C)CCNc1oc(-c2ccc(COc3ccc(Cl)cc3)o2)nc1C#N	-	0	-	-	-
CCOC(=O)c1sc(NC(=O)C2C3C=CC(C3)C2C(=O)O)nc1C (stereo unspecified)	0	0	0	0.5µM	0
COCCNC(=O)c1cc(-c2cccc(OC)c2)on1	25.1µM	0	0	0	0
O=C(Cc1cccs1)N/N=C\c1ccc([N+](=O)[O-])s1	-	0	?	13µM	0
COC(=O)c1cc(C(=O)OC)n(Cc2ccc(F)cc2)c1C	-	-	0	0	0
COc1cc(C(=O)N/N=C/c2sc(=O)n(-c3ccccc3)c2Cl)cc(OC)c1OC	0	0	?	?	0[10 µM]
